Results filed as inconclusive are left out. Values without a mark were called inactive. The source made the active and inactive calls. The call rests on the fitted dose curve; in most records, active means well fitted inhibition curve with a large enough effect; inconclusive means small, poorly fitted or top-dose-only effect; inactive means flat fitted curve, though single readings scatter.
What follows are compounds tested against Calcium and integrin-binding protein 1 (Homo sapiens) (UniProt Q99828) (assay: Primary qHTS for Identification of Calcium Integrin Binding Protein 1 (CIB1) Competitor (AID 1508620; further: top concentration of the series differs between compounds)). Details: CIB1-GST / FITC-alphaIIb peptide fluorescence polarization; series mostly up to 114 µM; activity change, negative = inhibition: at the top concentration.
Chain of Calcium and integrin-binding protein 1 (Homo sapiens) (Q99828 whole entry, looked up): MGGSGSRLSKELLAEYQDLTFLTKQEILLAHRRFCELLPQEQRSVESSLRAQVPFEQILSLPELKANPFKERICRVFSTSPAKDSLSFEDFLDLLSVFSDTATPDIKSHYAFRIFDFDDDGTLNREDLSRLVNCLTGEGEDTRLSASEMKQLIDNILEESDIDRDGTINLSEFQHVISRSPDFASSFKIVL
Procedure, shortened: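 Fluorescence polarization competition: GST-tagged CIB1 (1 uM final) preincubated with compound 15 min at room temperature, then FITC-labelled alphaIIb peptide (100 nM final) added. After 15 min at room temperature, polarization read at Ex 480/Em 540.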
On the % scale 0 is the no-effect control and ±100 the full control effect.

| SMILES | activity change, negative = inhibition | Potency |
| --- | --- | --- |
| Cc1noc(C)c1-c1ccc2ncnc(NCc3ccc(C(F)(F)F)o3)c2c1 | -0.457% |  |
| Oc1cccc2cc(Nc3ccccc3)cnc12 | -22.5% |  |
| N#Cc1ccc(C[C@@H](NS(=O)(=O)c2ccc(C(=O)O)cc2)C(=O)O)cc1 | 0.436% |  |
| Cc1ccc(NS(=O)(=O)c2cc3c(cc2Cl)NC(=O)CO3)cc1Cl | 2.62% |  |
| Cc1cc2c(s1)c1cnn(Cc3cccc4cccnc34)c(=O)c1n2C | -1.07% |  |
| CC(C)(C)OC(=O)Cc1nnc(-c2nc3ccccc3[nH]2)o1 | -4.45% |  |
| O=S(=O)(Nc1nccs1)c1ccc(NCc2ccccc2O)cc1 | -11% |  |
| N#Cc1ccc(N2CCN(S(=O)(=O)c3ccc4c(c3)CC(=O)N4)CC2)cc1 | -2.49% |  |
| CCOC(=O)C1CCN(C(=O)C(C)(C)NC(=O)Nc2ccc3c(c2)CCC3)CC1 | -14.6% |  |
| Cc1ccc(-c2ccc(=O)n(CCN)n2)cc1 | 0.435% |  |
| Cc1ccc(CN(C)c2ncnc3ccc(-c4ccc5c(c4)OCO5)cc23)o1 | 3.55% |  |
| O=C(Nc1ccc(-c2nc3ccccc3[nH]2)cc1)Nc1ccc2c(c1)CCCO2 | 4.57% |  |
| O=C1CN(S(=O)(=O)c2c(F)cccc2F)CCN1S(=O)(=O)c1ccc2c(c1)OCCO2 | 7.19% |  |
| O=C(Nc1ccc(Cl)cc1)Nc1nnc(-c2ccncc2)s1 | 2.47% |  |
| COc1ccc(C2Nc3ccccc3C(=O)N2Cc2ccccc2OC)cc1COc1c(C)cc(NC(C)=O)cc1C (stereo not given) | -2.21% |  |
| Cc1cc(C=CC#N)cc(C)c1Nc1nc(Nc2ccc3scnc3c2)c2[nH]cnc2n1 | -8.96% |  |
| O=S(=O)(c1ccc2c(c1)OCCO2)N1CCCN(S(=O)(=O)c2c(F)cccc2F)CC1 | 6.16% |  |
| Cc1cc(N[S+](=O)([O-])c2ccc(NC(=O)Cc3ccc(F)c(C(F)(F)F)c3)cc2)no1 | -10.4% |  |
| O=C1c2ccccc2NC(c2ccc(-c3cccc(Cl)c3)o2)N1O (stereo not given) | -13.2% |  |
| CC(=O)NC(c1cc(Cl)c2cccnc2c1O)C1CC1 (stereo not given) | -18.6% |  |

| SMILES | activity change, negative = inhibition | Potency |
| --- | --- | --- |
| O=C1CCCC2=C1C(c1cccnc1)N=C(Nc1nc3ccccc3o1)N2 (stereo not given) | -14.6% |  |
| Nc1ccccc1OC1=NS(=O)(=O)c2ccccc21 | -4.94% |  |
| COc1ccccc1-c1nnc2n1N=C(c1c(OC)cccc1OC)CS2 | 6.7% |  |
| FC(F)(F)c1ccccc1-c1nc(NCc2ccc(-c3cccc4ccccc34)cc2)c2ccccc2n1 | 7.88% |  |
| O=[S+]([O-])(c1ccc2c(c1)OCCO2)N1CCN([S+](=O)([O-])c2ccc(F)cc2Br)CC1 | -1% |  |
| Cc1cc2c(s1)c1cnn(Cc3cc(C(F)(F)F)cc(Cl)c3F)c(=O)c1n2C | 2.08% |  |
| O=C(c1ccccc1)N1CCN(c2nc(-c3ccc(Br)cc3)cs2)CC1 | 3.47% |  |
| O=C(Nc1cc(C(F)(F)F)ccc1Cl)C(O)Cc1ccccc1 (stereo not given) | 0.177% |  |
| N#Cc1ccc(-c2ccc(-c3nc4ccccc4c(=O)[nH]3)o2)cc1 | 1.75% |  |
| CN(C)c1cccc(-c2nccc(N3CCC(C(N)=O)CC3)n2)c1 | -4.34% |  |
| Cn1c2ccsc2c2cnn(Cc3ccc(F)cc3)c(=O)c21 | 0.241% |  |
| COc1ccc(S(=O)(=O)N2CCN(S(=O)(=O)c3ccc4c(c3)OCCO4)CC2)cc1 |  | inactive |
| O=C1Nc2ccccc2C1Cc1cc(Cl)c(O)c(Cl)c1 (stereo not given) | 0.0598% |  |
| Cc1ccc(OC2=NS(=O)(=O)c3ccccc32)cc1 | -2.65% |  |
| Cc1ccc(OCCn2c(CCNC(=O)C3CCNCC3)nc3ccccc32)cc1 | 4.73% |  |
| COc1ccccc1CNC(=O)Nc1nnc(-c2ccncc2)s1 | 0.607% |  |
| C#CCOc1cccc(-c2nnc3n2N=C(c2ccc(OC)c(OCC(C)=O)c2)CS3)c1 | 6.05% |  |
| O=C(C1CCN(c2nc(-c3ccc(Br)cc3)cs2)CC1)N1CCOCC1 | 4.07% |  |
| Brc1cnc2nc(SCc3cccnc3)[nH]c2c1 | -2.06% |  |
| Cn1nnnc1Sc1ncnc2scc(-c3ccc(C(=O)OC(C)(C)C)cc3)c12 | 9.64% |  |

— PubChem BioAssay (NCATS)
